Bioassay records: PubChem, National Center for Advancing Translational Sciences (NCATS)
Pf growth 48h: inhibits P. falciparum growth in the first generation, 48 h. P. falciparum luciferase growth in erythrocytes, 48 h. Potency, µM (series often up to 28.7 µM), without a hit: at the highest dose activity change, negative = inhibition, usual class: inhibitors. 5.9% of 310,000 active; active = well fitted inhibition curve with a large enough effect; inconclusive = small, poorly fitted or top-dose-only effect, or another doubt; inactive = no such curve, though single readings can be large or run the other way; also: potency is read from the fitted curve at half-maximal effect; % is scaled to controls: 0 for no effect and ±100 for the full control effect
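Erythrocytes infected with P. falciparum carrying an integrated firefly luciferase reporter (2% hematocrit, 0.1% parasitemia final) were exposed to compounds in RPMI 1640 with 0.5% Albumax at 37 C, 5% CO2. Growth inhibition was scored as reduced luminescence.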
CHX counter: counter-screen hit for Shiga toxin inhibitors, cycloheximide. cell reporter, cycloheximide protein synthesis inhibition counterscreen. max response, %. AID 2314. 12% of 300,000 active; in the data active = max response mostly above about 13%, no sharp cut-off; inactive = mostly below about 14%; also: read at 38.3 µM for the half of the compounds with a filed dose; 0% is about no effect
Shiga inhibitor: inhibitors of Shiga toxin in Vero cells | 9.2% of 290,000 active | inhibition, % at 38.7 µM | Vero cells, Shiga toxin protein synthesis inhibition reporter; in the data active = inhibition mostly above about 28%, no sharp cut-off; inactive = mostly below about 43%; also: 0% is about no effect
Pf growth 96h: P. falciparum growth inhibition at 96 hours | P. falciparum luciferase reporter growth, 96 h | AID 504834 | 6.9% of 320,000 active | Potency, µM (doses to about 28.7 µM), for the others: at the top dose activity change, negative = inhibition, most hits filed as inhibitors; active = well fitted inhibition curve with a large enough effect; inconclusive = small, poorly fitted or top-dose-only effect, or another doubt; inactive = no such curve, though single readings can be large or run the other way; also: potency is read from the fitted curve at half-maximal effect; % is scaled to controls: 0 for no effect and ±100 for the full control effect
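Plates of compound plus infected erythrocytes (2% hematocrit, 0.05% parasitemia final) incubate 96 hours, 37 C, 5% CO2. Detection reagent added; reduced luminescence from the parasites' luciferase reporter flags inhibition.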
NS1 inh: blocks influenza NS1 protein function; Potency, µM (doses to about 46.1 µM), inactives show at the highest dose activity, positive = more growth; 0.4% of 270,000 active; also: potency is read from the fitted curve at half-maximal effect; actives are rising curves; nearly all actives have a fitted effect of over 50% in size
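In this qHTS, NS1 from influenza A is expressed in budding yeast, where it slows growth. Cells are switched from glucose to 2% galactose medium (pH 6.0, -URA), treated with compound, and growth recovery is read at OD600.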
SARS PLP yeast: inhibitors of SARS-CoV papain-like protease in yeast; S. cerevisiae expressing SARS-CoV PLpro, growth rescue; Potency, µM (top dose mostly 32.9 µM), for the others: at the highest dose activity, positive = growth rescue, actives largely listed as activators; 0.19% of 330,000 active; also: potency is read from the fitted curve at half-maximal effect; 0% is about no effect; nearly all actives have a fitted effect of over 55% in size
Numbers without * were called inactive; ? = inconclusive; / = not tested or not shown; + = active, no number; [ ] = remark or other dose. The list is not random: actives were taken first. Their share in the collection is about 21%. Unless noted, calls follow the shape of the full dose curve.

SMILES	Pf growth 48h	CHX counter	Shiga inhibitor	Pf growth 96h	NS1 inh	SARS PLP yeast
Oc1c(/C=C/C=C/C=Nc2ccccc2)sc(=S)n1Cc1ccccc1	-10%	25*	72*	2%	12%	-2%
CCC[C@H](CN[C@@H](CNC)[C@H](C)CC)NCCc1cc(C(F)(F)F)cc(C(F)(F)F)c1	4.1µM*	-8	-16	2.1µM*	-4%	-9%
Cc1cc(C[n+]2cc(Cl)ccc2N)c2ncccc2c1	13µM*	-7	-7	?	6%	0%
O=C(NCc1cccc(Cl)c1)c1ccc(CS(=O)Cc2ccc(Cl)cc2)o1 (stereo not drawn)	0%	9	-9	16%	-1%	1%
O=C(NCc1cccnc1)c1cnc2n(c1=O)CCS2	-2%	3	10	/	-1%	-16%
O=C(NC1CCS(=O)(=O)C1)c1ccc(S(=O)(=O)N2CCCCC2)cc1 (stereo not drawn)	0%	7	22	-3%	1%	7%
CC(NC(=O)C(=O)NN=C1CCCC1)c1ccccc1 (stereo not drawn)	22%	-3	-4	30%	6%	1%
Cc1ccc(NC(=O)C2CCN(c3ncnc4sc(C)c(C)c34)CC2)cc1S(=O)(=O)N(C)C	4.1µM*	/	/	4.7µM*	/	-2%
Cc1cc(C)n2nc(SCC(=O)c3c(N)n(CC(C)C)c(=O)n(C)c3=O)nc2n1	4.7µM*	-6	-8	?	/	-9%
FC(F)(F)c1cc(-c2ccco2)nc(NCCc2ccccc2)n1	28%	20*	78	-4%	-10%	-9%
COc1ccc(C(CNC(=O)c2cc3c(s2)CCC(C)C3)N2CCOCC2)cc1 (stereo not drawn)	12µM*	/	/	?	/	-2%
O=C(CSc1n[nH]c(=O)n1Cc1ccco1)Nc1ccccc1Cl	?	5	13	4.7µM*	-2%	1%
Cn1c(-c2nonc2NC(=O)c2ccc(C(C)(C)C)cc2)nc2ccccc21	51%	1	-3	-23%	5%	-13%
O=[N+]([O-])c1ccc(/C=N/Nc2nc(N3CCOCC3)nc(N3CCOCC3)n2)cc1	-8%	-1	5	-3%	0%	0%
CCOc1ccc(NC(=O)c2ccc(NC(=O)CSc3nc4ccccc4c(=O)[nH]3)cc2)cc1	5%	8	-27	23%	/	2%
CCN(C(=O)c1cnc(NC(C)C)cc1C(F)(F)F)c1ccc(Cl)cc1Cl	2.9µM*	-1	-6	12µM*	-5%	-3%
Cn1c(N)c(C(=O)COC(=O)/C=C/c2cccc(Br)c2)c(=O)n(C)c1=O	13µM*	/	/	-112%	/	-5%
Cc1ccn2c(NC3CCCCC3)c(-c3cccc(-c4cccc(Cl)c4)c3)nc2c1	8.3µM*	/	/	10µM*	/	-1%
O=C(CCc1nnc(CCCCc2ccccc2)o1)N(CCO)Cc1ccccc1	-9%	-2	1	?	1%	1%
CC(=O)c1ccc(S(=O)(=O)N(Cc2cc3cc4c(cc3[nH]c2=O)OCCO4)CC2CCCO2)cc1 (stereo not drawn)	74%	37*	93*	-14%	5%	-3%
Cc1ccc(Cn2cc(/C=N/Nc3ccc([N+](=O)[O-])cn3)c3ccccc32)cc1	?	19*	+	?	10%	10%
CC1CN(S(=O)(=O)c2cc(C(=O)NC(C)c3cccnc3)ccc2Cl)CC(C)O1 (stereo not drawn)	/	/	/	/	/	-4%
COCC(=O)n1nc(-c2ccc(C)cc2)nc1NCc1ccc(F)cc1	0%[5.75 µM]	12*	86*	1%	/	-1%
CCCCNC(=O)c1cc([N+](=O)[O-])[nH]n1	1%	4	-12	98%	18%	7%
O=C(CS(=O)(=O)Cc1ccccc1)Nc1nc2ccccc2s1	19%	-1	3	-24%	-7%	-1%
SMILES	Pf growth 48h	CHX counter	Shiga inhibitor	Pf growth 96h	NS1 inh	SARS PLP yeast
Cc1csc2c(SCC(=O)NNC(=O)C(Cl)Cl)ncnc12	3.3µM*	7	12	?	-7%	-1%
COc1cc(OC)cc(C(=O)OCC(=O)NCCCc2ccccc2)c1	16%	-2	-3	9%	-6%	-1%
Cc1nnc(SCC(=O)NCC(=O)Nc2ccc(F)c(F)c2F)n1Cc1ccccc1	-1%	5	-2	-2%	/	0%
O=C1/C(=C\c2ccc([N+](=O)[O-])cc2)CCc2ccccc21	29%	26*	9	150%	0%	3%
Cc1[nH]c2ccccc2c1C(=O)C(C)OC(=O)c1ccccc1NCCO (stereo not drawn)	?	/	/	?	/	-5%
O=C(NNC1OC(CO)C(O)C(O)C1O)c1cccnc1 (stereo not drawn)	28%	19*	50*	?	12%	0%
